In the first experiment the target is SLC27A5. Put plainly: pooled miR-30 sensor sort-seq; sequence = guide strand. Conditions: shRNA.
TTGTAGTAAACGTCGCCCGATT: the sensor-assay potency score (higher = more potent) was -1.15.

On to TTGACTAAGCCCATGTTGCCTT, for which the sensor-assay potency score (higher = more potent) is -0.405.

Consider TTCATCAGTTTGAACGTGCTGG, for which the sensor-assay potency score (higher = more potent) amounted to 0.535.

TAGTTGACTAAGCCCATGTTGC gave a sensor-assay potency score (higher = more potent) of -0.878.

TATGTGTCCGGTCCTCTGGTTG yielded a sensor-assay potency score (higher = more potent) of -1.24.

TTGTCCAGTACAAACAGAGGGT: the sensor-assay potency score (higher = more potent) is -0.338.

Take TAGTCCATTGCCCATTGCCAGG: the sensor-assay potency score (higher = more potent) is -1.83.

The sequence TATTCTGCCACTGCTACAGGGC registered a sensor-assay potency score (higher = more potent) of -0.565.

TAAACCACATCATCAGCTGTGG gave a sensor-assay potency score (higher = more potent) of -0.167.

As for TACAGGATCACTGTCACGCCAT, the sensor-assay potency score (higher = more potent) is -0.0663.

TTGCAAGAAGTCCACCTGCGAC came in with a sensor-assay potency score (higher = more potent) of -1.49.

TGTTGTAGTAAACGTCGCCCGA: the sensor-assay potency score (higher = more potent) was -0.779.

The next experiment concerns the target SLC28A2. The experiment is described as above. Conditions: shRNA.
The sequence TTGGTGAAACTTGTGTTTGGGA displayed a sensor-assay potency score (higher = more potent) of -0.24.

In turn, TTCTTTTTCCATGAGCTCCAGC yielded a sensor-assay potency score (higher = more potent) of -0.532.

For TTGGACAAGTCACTCTTCCGGT, the sensor-assay potency score (higher = more potent) was -0.0512.

Consider TTTGTTCTTGTATTGAGACAGT, for which the sensor-assay potency score (higher = more potent) was -0.497.

Values taken from the OligoGym collection.
Further: reference of the scale not given here.
